Several values for one entry are separate records, joined by “and”; a condition that tells them apart may be missing. Equal entries are not always repeated. Out of some 420,000 compounds screened, about 64,000 (15%) were called active. Not shown: some 27% with an inconclusive outcome. Calls come from the whole dose curve; as a rule, active = well fitted inhibition curve with a large enough effect; inconclusive = small, poorly fitted or top-dose-only effect; inactive = flat fitted curve, though single readings scatter. Only a sample is shown. Where a structure was tested more than once in an assay, its records may differ in their call.
assay: qHTS for Inhibitors of human tyrosyl-DNA phosphodiesterase 1 (TDP1): qHTS in cells in absence of CPT; conditions: DT40 Tdp1-/- hTDP1 cells, no CPT, ATP luminescence, 48 h; activity change, negative = growth inhibition: at 46.2 µM (top of the series); note: nearly all actives have a fitted effect of over 55% in size
Summary of the method: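 Growth of hTDP1-complemented DT40 Tdp1-knockout cells is measured by ATP luminescence after at least 48 hr compound exposure at 37 °C, with DMSO substituting for the 20 nM CPT used in the parallel screen.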
% is set by controls: 0 for no effect and ±100 for the full control effect; potency is the fitted concentration of half-maximal effect.

Structure (SMILES)	activity change, negative = growth inhibition	Potency
CCOc1ccc(S(=O)(=O)n2ccnc2)c2ccccc12	0.648% (inactive)	–
COc1ccc(Cn2ccnc2SCC(=O)NCc2ccco2)cc1	-8.83% (inactive)	–
O=C(OCCN1CCOCC1)C1(c2ccccc2)CCCCC1	–	inactive and 26.6 µM (active)
COc1ccccc1CCC(=O)OCC(=O)N1CCN(S(=O)(=O)c2ccc(C)cc2C)CC1	–	23.1 µM (active)
CCOc1ccc(C(=O)Nc2cccc(SC)c2)cc1	–	9.2 µM (active)
O=C(O)c1cc(S(=O)(=O)N2CCCCCC2)c(Cl)cc1Cl	-12.2% (inactive)	–
CCN(CC)CCCSc1nc2ccccc2s1	-17.6% (inactive)	–
O=C(Nc1cccc2cccnc12)c1cccc2c(Br)cccc12	-20.3% (inactive)	–
COc1cccc(-n2c(SCC(=O)NC3CCS(=O)(=O)C3)nc3ccccc3c2=O)c1 (configuration not stated)	-17.4% (inactive)	–
CC1=NNC(=O)C1Cc1c(Cl)cccc1Cl (configuration not stated)	-29% (inactive)	–
Cc1ccc(S(=O)(=O)N(Cc2ccc(Cl)cc2)c2ccccc2C(=O)NCc2cccnc2)cc1	–	23.1 µM (active)
COc1cccc(C(=O)N2CCCC(CCC(=O)NCc3ccc(F)c(F)c3)C2)c1 (configuration not stated)	-58.6% (inactive)	–
O=C(NCCc1c[nH]c2ccc(Cl)cc12)c1ccc([N+](=O)[O-])cc1	-7.74% (inactive)	–
Cc1ccc(-n2nc(-c3ccco3)cc2C(=O)NCc2cccnc2)cc1	–	18.4 µM (active)
c1ccc2c(c1)OCC(c1nn3cnnc3s1)O2 (configuration not stated)	9.7% (inactive)	–
S=c1[nH]nc(-c2ccco2)n1/N=C/c1ccccc1	0.392% (inactive)	–
CCOc1ccc(C(=O)Nc2c3c(nn2-c2ccccc2)CS(=O)(=O)C3)cc1	-0.524% (inactive)	–
NC(=O)C1CCN(C(=O)COc2cccc3cccnc23)CC1	1.62% (inactive)	–
Cc1ccc(CNC(=O)COc2ccc3c(c2)CCC3)cc1	-13.2% (inactive)	–
CN(Cc1c(F)cccc1Cl)S(=O)(=O)c1cccs1	-16% (inactive)	–
OCCC1CN(Cc2ccc3nsnc3c2)CCN1C1CCCCC1 (configuration not stated)	-1.61% (inactive)	–
O=C(NC1CC1)C1=C[C@H](c2coc3ccccc3c2=O)C[C@H](OCCCCO)O1	-1.23% (inactive)	–
CCOc1cccc(CC(=O)N2CCc3c([nH]c4ccccc34)C2c2ccc(F)cc2)c1OCC (configuration not stated)	–	25.9 µM (active)
C#CCOCCOCCOCCNc1nc(N2CCN(C(=O)Cn3cc(CCO)nn3)CC2)nc(N2CCN(C(=O)Cn3cc(CCCN=C(N)N)nn3)CC2)n1	-0.16% (inactive)	–
COc1ccccc1NC(=O)C1=C(C)Nc2ncnn2C1c1ccc(C)o1 (configuration not stated)	6.2% (inactive)	–
COC(=O)c1cc2n(n1)CCCNC2=O	12.7% (inactive)	–

Structure (SMILES)	activity change, negative = growth inhibition	Potency
Cc1ccccc1CN1CCN(C(=O)c2cccc(F)c2)CC1	-24.2% (inactive)	–
C[C@H]1Cn2cnc(C(=O)N[C@H](C)c3ccccc3)c2C(=O)N1	-13.3% (inactive)	–
CCCCC(=O)N(c1ccc(OC)cc1)C1C=CS(=O)(=O)C1 (configuration not stated)	-8.95% (inactive)	–
C=C1c2cccc(OC)c2O[C@H](C(=O)OCC)[C@@H]1CCCCCC	-24.5% (inactive)	–
COc1cc(CO)ccc1OCC(=O)Nc1cccc2ccccc12	-4.31% (inactive)	–
COC(=O)c1c(C)oc2ccc(N(C(=O)Oc3ccccc3)S(=O)(=O)c3ccccc3)cc12	–	11.6 µM (active)
O=C(OCc1nnc(-c2ccccc2)o1)c1cc(=O)[nH]c2ccccc12	-9.31% (inactive)	–
Cc1ccc(S(=O)(=O)N(C)CC(=O)OCC(=O)N2CC(=O)Nc3ccccc32)cc1	-9.32% (inactive)	–
Cc1cc(Cl)ccc1C(=O)C1CCCN(C(=O)c2nonc2C)C1 (configuration not stated)	-26.4% (inactive)	–
COc1cc(OC)c(S(=O)(=O)Nc2ccccc2C(=O)O)cc1S(=O)(=O)Nc1ccccc1C(=O)O	18.3% (inactive)	–
O=S(=O)(Nc1ccc(-n2cnnn2)cc1)c1ccc(Cl)cc1	0.723% (inactive)	–
CCn1c(CNS(=O)(=O)c2ccc(Cl)cc2)n[nH]c1=S	1.74% (inactive)	–
NC(=O)CSc1oc(-c2cccs2)nc1S(=O)(=O)c1ccccc1	-1.42% (inactive)	–
O=C(O)CN1CCN(C(c2ccccc2)c2ccccc2)CC1	-3.58% (inactive)	–
Cc1cc(=O)oc2cc(OCC(=O)Nc3nnc(C4CC4)s3)ccc12	-15.1% (inactive)	–
CCOc1ccc2nc(NC(=O)c3cc([N+](=O)[O-])ccc3N3CCOCC3)sc2c1	–	18.4 µM (active)
CCOc1ccc(C(=O)NC2CCN(C(=O)Nc3ccccc3OC)CC2)cc1	-20.6% (inactive)	–
COc1ccc(C)cc1S(=O)(=O)NCCc1ccccc1	-19.9% (inactive)	–
Cc1ccc2c(c1)c1c(c(=O)n(-c3ccccc3)c(=O)n1CC(=O)c1ccc(Cl)cc1)n2C	-11.5% (inactive)	–
Cc1cc(=O)oc2c3c(cc(OCC(=O)NCCC(=O)N[C@@H](C)C(=O)O)c12)OC(C)(C)CC3	-2.86% (inactive)	–
CCOCCn1ccc2c(OCC(=O)NCc3ccc(C)cc3)cccc2c1=O	-13.9% (inactive)	–
O=C(COC(=O)c1ccc([N+](=O)[O-])cc1Cl)NC(=O)c1ccccc1	-7.52% (inactive)	–
COCCN1CCN(C(=O)c2sc3ncnc(NCC4CCCO4)c3c2C)CC1 (configuration not stated)	-15.6% (inactive)	–
CCCc1nc2sc3c(c2c(=O)n1NC(=O)CCCl)CCCC3	–	29.1 µM (active)
O=C(Nc1ccccc1Cl)N1CCC(CN2CCCC2)CC1	-0.183% (inactive)	–
COc1cc(C(=O)NCc2nnc(SCC(=O)Nc3nc4ccc(C)cc4s3)o2)cc(OC)c1OC	–	4.61 µM (active)

Structure (SMILES)	activity change, negative = growth inhibition	Potency
S=c1[nH]nc(-c2ccco2)n1/N=C/c1ccc(Br)s1	-0.549% (inactive)	–
COc1ccc(C(=O)CSc2n[nH]c(N)n2)cc1	-16% (inactive)	–
CN(CC(=O)NCCc1ccccn1)S(=O)(=O)c1ccc(Cl)cc1	0.788% (inactive)	–
CCOc1ccc(NC(=O)c2ccc(CSc3nnnn3C)cc2)cc1	-21% (inactive)	–
O=c1[nH][nH]c(=O)c2cc(N3CCCC3)ccc12	-0.739% (inactive)	–
CC1(C(=O)NS(=O)(=O)c2ccccc2Cl)CCN1C(=O)c1cccc(F)c1 (configuration not stated)	-10.8% (inactive)	–
Cc1cc(C)c2cc(C#N)c(N3CCNCC3)nc2c1	–	18.4 µM (active)
Cc1ccc(-c2c(N)nc3ncccn23)cc1	6.62% (inactive)	–
Cc1c(NC(=O)c2c([N+](=O)[O-])cnn2C)c(=O)n(-c2ccccc2)n1C	5.36% (inactive)	–
COc1ccc2c(c1)CCc1c(C(=O)Nc3c(C)n(C)n(-c4ccccc4)c3=O)noc1-2	-24.4% (inactive)	–
Cc1ccc(F)c(S(=O)(=O)NC(=O)C2(C)CCN2C(=O)CCc2cccs2)c1 (configuration not stated)	-14.3% (inactive)	–
O=C(N[C@H]1C/C=C\C(c2ccc(F)cc2)N(Cc2ccccc2)C(=O)C1)OCC1c2ccccc2-c2ccccc21 (some centres not stated)	–	20.6 µM (active)
COc1ccc(-c2sc3ccc(OC)cc3c2C#Cc2ccccn2)cc1	–	18.4 µM (active)
CCc1ccc(C(=O)OCC(=O)Nc2cccc(S(=O)(=O)NC3=NCCCCC3)c2)cc1	-16.1% (inactive)	–
COC(=O)c1cc(NC(=O)CC2C(=O)NCCN2C(=O)c2ccc(F)cc2)cc(C(=O)OC)c1 (configuration not stated)	0.411% (inactive)	–
CC(C)CCN1CCN(C/C=C/c2ccco2)CC1CCO (configuration not stated)	7.71% (inactive)	–
COCCNC(=S)Nc1cc(S(=O)(=O)N2CCOCC2)ccc1N1CCCCC1	–	16.4 µM (active)
CCOC(=O)c1ccc(N2C(=O)CC(N3CCN(C(=O)c4ccccc4)CC3)C2=O)cc1 (configuration not stated)	18.9% (inactive)	–
C[C@H](NC(=O)OC(C)(C)C)c1nnc(SCC(=O)Nc2ccc(Br)cc2)o1	-16.3% (inactive)	–
O=C(N/N=C/c1cc2c(cc1Br)OCO2)C1COc2ccccc2O1 (configuration not stated)	-18.1% (inactive)	–
Cc1ccc(C(=O)N(CN2CCCC2=O)c2ccc(F)cc2)cc1	-5.03% (inactive)	–
CC(=O)c1ccc(NC(=O)CSc2nnc(NC(=O)Nc3ccccc3)s2)cc1	-28.6% (inactive)	–
CCC(C)(NC(=O)c1ccccn1)C(=O)NC1CCCCC1 (configuration not stated)	–	inactive
COc1ccccc1N(CC(=O)N/N=C(\C)c1ccccc1O)S(=O)(=O)c1ccc(C)cc1	–	1.64 µM (active)
CSc1nn(Cc2cccc(C)c2)c(N)c1S(=O)(=O)c1ccccc1	–	18.4 µM (active)
O=C(CN1CCN(S(=O)(=O)c2ccc(Cl)s2)CC1)N1CCCCC1	-6.5% (inactive)	–

Structure (SMILES)	activity change, negative = growth inhibition	Potency
COc1ccc(S(=O)(=O)N2CCN(c3cnccn3)CC2)cc1	-19.6% (inactive)	–
CC(=O)OCC(=O)C1(O)CCC2C3CC(C)C4=CC(=O)CCC4(C)C3C(O)CC21C (configuration not stated)	-17.1% (inactive)	–
CCCOC(=O)c1c(NC(=O)c2cc3nc(-c4ccc(OC)cc4)cc(C(F)(F)F)n3n2)sc2c1CCCC2	-3.89% (inactive)	–
COc1cccc(C(C(=O)NC2CCCC2)N(C(=O)c2ccco2)c2cccc(C(C)=O)c2)c1OC (configuration not stated)	-19.3% (inactive)	–
O=c1nc2s/c(=C\c3ccco3)c(=O)n2nc1Cc1ccccc1	-27.8% (inactive)	–
CC(=O)c1cccc(-c2cnc3c(NC=O)cc(-c4ccc(N5CCN(C)CC5)cc4)cn23)c1	–	16.4 µM (active)
O=C(NNC1=NCCC1)c1cccc(S(=O)(=O)N2CCCCC2)c1	-5.16% (inactive)	–
CCc1ccc(N(CC(=O)Nc2sc3c(c2C(=O)OC)CCCC3)S(C)(=O)=O)cc1	–	23.1 µM (active)
CCCn1c(C(O)c2cc(OC)ccc2OC)nc2ccccc21 (configuration not stated)	-14.8% (inactive)	–
O=C(NCc1ccccc1)c1ccc(S(=O)(=O)Nc2cccc(C(F)(F)F)c2)cc1	-0.815% (inactive)	–
CC(=O)c1c(C)[nH]c(=S)c(C#N)c1-c1ccc(F)cc1	8.94% (inactive)	–
CN(c1ccccc1)S(=O)(=O)c1cccc(C(=O)NNC(=O)c2ccncc2)c1	-24.1% (inactive)	–
CC(C)C(=O)Nc1ccc2oc(=O)ccc2c1	9.1% (inactive)	–
O=C(CNS(=O)(=O)c1ccc(Br)s1)N1CCN(C(=O)c2ccco2)CC1	-15.3% (inactive)	–
N#Cc1ccc(/C=C2\CCn3c2nc2cc(C(=O)O)ccc2c3=O)cc1	-11.7% (inactive)	–
CCOCCOC(=O)C1=C(C)N(C)C(=O)NC1c1ccccc1F (configuration not stated)	-14.8% (inactive)	–
CC(=O)Cc1nsc(NC(=O)c2csc3c2CCCC3)n1	-18.5% (inactive)	–
CC(C)(C)OC(=O)NC(Cc1ccccc1)C(=O)NC(CSC1CCCCO1)C(=O)NN (configuration not stated)	0.0689% (inactive)	–
CCOC(=O)C1=CCC2C(=O)N(Cc3ccccc3)C(=O)C12 (configuration not stated)	-11.7% (inactive)	–
Cc1ccc(OC(=O)CSc2nnc(-c3cccs3)o2)cc1	2.81% (inactive)	–
Clc1ccc(Cn2ncc3c(NCc4cccnc4)ncnc32)cc1	–	20.6 µM (active)
COc1ccc(C(=O)Nc2ccc(CN3CCOCC3)cc2)cc1	-13.6% (inactive)	–
COc1cccc(OC)c1C(=O)N1CCN(Cc2cccnc2)CC1	-17.6% (inactive)	–
Cc1nn(-c2ccccc2)c(C)c1/C=N/NC(=O)CSc1nc2ccccc2c(=O)n1-c1ccccc1	–	18.4 µM (active)

From PubChem BioAssay AID686978 (National Center for Advancing Translational Sciences (NCATS), 2013)
